“And” between values parts separate entries of the source, which are not always exact repeats. Equal entries are not always repeated. Among all 400,000 compounds or so, about 5,500 (1.4%) were called active. About 9% were inconclusive and are not listed. Calls come from the whole dose curve; as a rule, active = well fitted cell-killing curve with a large enough effect; inconclusive = small, poorly fitted or top-dose-only effect, or effect the other way; inactive = flat fitted curve, though single readings scatter. The list comes from a sample in which actives are over-represented; it also holds similar structures and randomly drawn compounds. A call without a number means that no potency is given here.
Assay: qHTS assay for MDR1-selective chemotherapeutics: Primary screen using the parental adenocarcinoma cell KB-3-1; note: nearly all actives have a fitted effect of over 60% in size
Conditions: KB-3-1 viability, CellTiter-Glo ATP luminescence, 72 h; series mostly up to 46.1 µM
How it was run: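 Luminescent ATP read-out (CellTiter-Glo) measures survival of drug-naive KB-3-1 cells after 72 h compound exposure at 37 °C. Titration series was screened from lowest to highest concentration, with DMSO vehicle plates as background controls.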
Potency is the fitted concentration of half-maximal effect.

| SMILES | Potency |
| --- | --- |
| Cc1c(C(=O)Nc2ccccc2)sc2nc3n(c(=O)c12)CCCCC3 | inactive |
| O=C(NCc1ccccc1Cl)c1cccn1-c1nnc(N2CCCCC2)s1 | inactive |
| Cc1ccc(C)c(N2CCN(C(=O)Cn3ncc4c(=O)oc5ccc(C)cc5c43)CC2)c1 | inactive |
| COc1ccccc1-c1cc(NC(C)=O)c2ncc(-c3ccc(F)cc3)n2c1 | inactive |
| O=S(=O)(Nc1ccc2nc(-c3cccc(Cl)c3)oc2c1)c1ccccc1 | inactive |
| COc1cc(OC)c(N(C)C(=O)c2cc3c(=O)oc4ccccc4c3s2)cc1Cl | inactive |
| COc1cc(NC(=O)CN2CCN(S(=O)(=O)c3ccc(Br)cc3)CC2)cc(OC)c1 | inactive |
| CCc1cccc(C)c1NC(=S)N(CCCN1CCN(C)CC1)Cc1cccs1 | inactive |
| CCOC(=O)c1ccc(NC(=O)C2CC(=O)NC(=Nc3ccc(C)c(C)c3)S2)cc1 (stereo not given) | inactive |
| CCOc1ccccc1NC(=O)c1ccc2c(c1)CCN2S(=O)(=O)c1ccc(C)cc1 | inactive |
| CCOC(=O)c1cc(-c2ccc(OC)c(S(=O)(=O)Nc3ccc(OC)cc3OC)c2)on1 | inactive |
| Cc1cccc(CNS(=O)(=O)c2ccc(-c3cnc(C4CC4)o3)cc2)c1 | inactive |
| COc1cc(C2c3cc4c(cc3C(O)C3COC(=O)C23)OCO4)cc(OC)c1OC (stereo not given) | 146 nM (active) and 164 nM (active) |
| Cc1cccc(-n2ccnc2SCC(=O)Nc2cccc3ccccc23)c1C | inactive |
| CCOc1ccc(C(=O)c2cn(Cc3ccc(F)cc3)c3ccc(F)cc3c2=O)cc1 | inactive |
| COc1cc2c(cc1OC)CN(C(=O)c1cc(S(=O)(=O)N3CCCCC3)ccc1Cl)CC2 | inactive |
| CCn1c(/C=C/Nc2ccccc2)[n+](CC)c2ccc(C(=O)OCC(F)(F)F)cc21 | 18.4 µM (active) |
| Nc1nnc2c(C(F)(F)F)nc3ccccc3n12 | inactive |
| CC(C)(C)c1cc(C(=O)NN)n(Cc2ccc(Cl)cc2Cl)n1 | inactive |
| O=C(NCCC1CCCCN1S(=O)(=O)c1ccc(F)cc1)C(=O)NC1CC1 (stereo not given) | inactive |
| CCN(CC)CCNc1ccc(Cl)cc1[N+](=O)[O-] | inactive |
| O=C(CN1C(=O)S/C(=C\c2ccccc2Cl)C1=O)NC1C=CS(=O)(=O)C1 (stereo not given) | inactive |
| CC(NC(=O)CNC(=O)Cc1cccc2ccccc12)c1ccc(S(N)(=O)=O)cc1 (stereo not given) | inactive |
| CCN(C(=O)CSc1nnc(C)n2c1cc1occc12)c1ccccc1 | inactive |
| CCOC(=O)c1cccc(NS(=O)(=O)c2cc(-c3cnc(C)o3)ccc2OC)c1 | inactive |

| SMILES | Potency |
| --- | --- |
| Cc1ccc(S(=O)(=O)N(CC(=O)Nc2cccc([N+](=O)[O-])c2)Cc2ccc(Cl)cc2)cc1 | inactive |
| COc1ccc(Cn2c(=O)oc3ccccc32)cc1 | inactive |
| CCOc1ccc(CC(=O)NCCc2csc3nc(-c4ccccc4F)nn23)cc1 | inactive |
| CCc1ccc(S(=O)(=O)n2ccnc2)cc1 | inactive |
| Nc1cc(N2CCCCCC2)c2nonc2c1[N+](=O)[O-] | 11.6 µM (active) |
| COc1ccc(Cl)cc1NC(=O)CN(C)C(=O)c1ccc2n[nH]nc2c1 | inactive |
| COc1cc(Cl)ccc1Nc1ncc(C(=O)N2CCN(c3ccccc3OC)CC2)c2ccccc12 | inactive |
| CCc1nc2onc(C)c2c(=O)n1CC(=O)O | inactive |
| COc1ccc(NC(=O)CN2CCCN(Cc3ccccc3)S2(=O)=O)cc1 | inactive |
| Cc1ccc(-c2noc(CSc3nnc(-c4ccc(Cl)cc4)n3C)n2)cc1 | inactive |
| CN(C)S(=O)(=O)c1ccc(C(=O)N(Cc2cccnc2)c2nc3c(F)cc(F)cc3s2)cc1 | inactive |
| COc1cccc(NC(=O)Nc2ccc3c(c2)N(C)C(=O)c2ccccc2S3)c1 | inactive |
| Cc1ccc(CN2CCC(CNC(=O)c3cnn(-c4ccc(C)cc4)c3C3CCN(C(=O)OC(C)(C)C)CC3)CC2)cc1 | 16.4 µM (active) |
| COC(=O)c1cc(NC(=O)CCc2c(C)nc3c4c(C)cc(C)nc4nn3c2C)cc(C(=O)OC)c1 | inactive |
| COc1cccc(-c2cnc3c(NC(C)=O)cc(-c4cc(F)ccc4OC)cn23)c1 | 16.4 µM (active) |
| N#Cc1nc(NCc2ccc(Cl)c(Cl)c2)c2ncn(CCCO)c2n1 | inactive |
| Cc1ccc(Cl)cc1NC(=O)CCS(=O)(=O)c1ccc(Br)s1 | inactive |
| CCOC(=O)C1C(C)C(C(C)(C)C)N(S(=O)(=O)c2ccc(C)cc2)C1c1ccccc1 (stereo not given) | 23.1 µM (active) |
| CSc1ccc(CCNC(=O)c2ccc3c(c2)nc2n3CCOC2)cc1 | inactive |
| COc1ccccc1NC(=O)C(=O)c1cc(C)n(-c2ccccc2F)c1C | inactive |
| CCOc1ccccc1NC(=O)CN1CCCN(Cc2cccc(Cl)c2)S1(=O)=O | inactive |
| Cc1ccc(C)c(-n2c(SCC(=O)O)nc3sc4c(c3c2=O)CCCC4)c1 | inactive |
| CCOC(=O)c1c(C)oc2nc(C)nc(N(CC(C)C)CC(C)C)c12 | inactive |
| S=c1[nH]c(=S)c2n[nH]nc2[nH]1 | inactive |
| CCOC(=O)c1cc2ccccc2n1CC(=O)c1ccccc1 | inactive |

| SMILES | Potency |
| --- | --- |
| Cc1nn(-c2ccccc2)c(C)c1NC(=O)CCl | 14.6 µM (active) |
| CCn1cc(C(=O)NCc2ccccc2)c(=O)c2cc(S(=O)(=O)N3CCCCC3)ccc21 | inactive |
| COC(=O)c1ccc(NC(=O)c2cc(S(=O)(=O)N3CCC(C)CC3)cn2C)cc1 | inactive |
| CCOc1cc(/C=C(\C#N)C(=O)Nc2ccccc2C)ccc1OCc1cc(=O)n2nc(CC)sc2n1 | inactive |
| Cc1ccc(-n2c(SCC(=O)Nc3cccc(F)c3)nc3c(oc4ccccc43)c2=O)cc1C | inactive |
| CCCCC12CN3CC(C)(CN(C1)C3c1ccc(O)c(OC)c1)C2=O (stereo not given) | inactive |
| COC(=O)C1=C(Nc2ccc(C)cc2)C=C(C)C(C(=O)OC)C1c1ccc(F)cc1 (stereo not given) | 11.2 µM (active) |
| Cc1ccc(C)c(N2CCN(C(=O)CN3C(=O)COc4ccc(S(=O)(=O)N5CCCCCC5)cc43)CC2)c1 | inactive |
| ClC/C=C/C[n+]1ccccc1Cl | inactive |
| CC1CCN(c2ccc(C(=O)NCc3ccc4c(c3)OCO4)cc2[N+](=O)[O-])CC1 | inactive |
| COc1ccccc1CN1CCC(CNC(=O)c2cnn(-c3cccc(Cl)c3)c2C2CCN(C(=O)OC(C)(C)C)CC2)CC1 | inactive |
| CCn1c(/C=C/c2ccc([N+](=O)[O-])o2)nc2ccccc2c1=O | 3.26 µM (active) |
| Cc1ccc(C)c(N2CCN(C(=O)C3CCC(CNS(=O)(=O)c4cccs4)CC3)CC2)c1 (stereo not given) | inactive |
| Cc1ccc(C(=O)Nc2ncccc2C)cc1S(=O)(=O)N1CCOCC1 | inactive |
| COc1cccc(CNC(=O)c2ccc3c(Cl)c4c(nc3c2)CCCC4)c1 | inactive |
| O=C(Nc1cccc(S(=O)(=O)Nc2ccc(Cl)cc2)c1)c1ccc2c(c1)OCCO2 | 8.2 µM (active) |
| c1ccc(Cc2cc[n+](Cc3ccccc3)cc2)cc1 | 18.4 µM (active) |
| COc1cccc(NC(=O)Cn2c(=O)cc(C)c3c(C)nn(-c4cccc(F)c4)c32)c1 | inactive |
| CCOC(=O)N1CCN(C(=O)COCc2cc(-c3ccc4c(c3)OCO4)on2)CC1 | inactive |
| CN(C)C(=O)c1coc2nc3ccccc3nc12 | inactive |
| COc1ccc2c(c1)c(N1CCCC1=O)c(C(=O)Nc1ccccc1C(F)(F)F)n2C | inactive |
| O=C(CSc1oc(-c2ccco2)nc1S(=O)(=O)c1ccc(Cl)cc1)c1ccccc1 | inactive |
| CC(=O)c1ccc(Oc2cc(C)nc(-n3nc(C)cc3C)n2)cc1 | 0.651 µM (active) |
| CN(C)S(=O)(=O)N1CCC(Oc2cccc(C(=O)NCCCC3CCCC3)c2)CC1 | 14.6 µM (active) |
| CCn1cc(C(=O)OCC(=O)Nc2cc(C)cc(C)c2)c(=O)c2ccc(C)nc21 | inactive |

| SMILES | Potency |
| --- | --- |
| O=C1O/C(=C\c2ccc(O)cc2)C(O)=C1c1ccc(O)cc1 | inactive |
| COc1ccc(Cn2c(-c3ccc(Cl)cc3)c[n+]3ccccc23)cc1 | 3.66 µM (active) |
| O=C(NCc1ccccc1)C(=O)NCC(c1ccco1)S(=O)(=O)c1ccc(Cl)cc1 (stereo not given) | inactive |
| Cc1cccc(-n2ncc(C(=O)N3CCC(C)CC3)c2C2CCN(C(=O)OC(C)(C)C)CC2)c1 | inactive |
| CCOc1ccc(CNC(=O)c2ccc3nc(CC)c(CC)nc3c2)cc1OC | inactive |
| CN(CCOc1ccc(CC2SC(=O)NC2=O)cc1)c1ccccn1 (stereo not given) | inactive |
| CCC(CC)C(=O)N1CCc2cc(OC)c(OC)cc2C1COc1ccc(F)cc1 (stereo not given) | inactive |
| COc1cc(C=C(OC(C)=O)c2ccc3c(c2)OCO3)cc(OC)c1OC | inactive |
| CCCc1ccc(OCCNC(=O)c2ccccc2Br)cc1 | inactive |
| COc1cc2nc(C#Cc3nc4cc(OC)c(OC)cc4[nH]3)[nH]c2cc1OC | inactive |
| CCN(CCCNC(=O)CSc1cc(=O)n(C)c2cc(Cl)ccc12)c1cccc(C)c1 | inactive |
| COc1ccc(C)cc1Nc1nc2ccccc2c2nnc(C)n12 | inactive |
| CCOC(=O)C(=Cc1ccccc1)C(=O)c1ccccc1 | 20.6 µM (active) |
| Cc1ccc(S(=O)(=O)c2c(Nc3cccc(Cl)c3)sc(C(=O)c3ccc4c(c3)OCO4)c2N)cc1 | 14.6 µM (active) |
| Cc1ccc(S(=O)(=O)N2CCN(c3nc(-n4cnc5ccccc54)nc4ccccc34)CC2)cc1 | inactive |
| CCCCC(=O)NC(c1ccc(OC)c(OC)c1)c1ccc2cccnc2c1O (stereo not given) | 5.8 µM (active) |
| COc1cc(OC)cc(C(=O)NCCc2csc3nc(-c4ccccc4F)nn23)c1 | inactive |
| Cc1cccnc1NC(=O)c1cccc(S(=O)(=O)N2CCN(c3ccc(F)cc3)CC2)c1 | 20.6 µM (active) |
| O=C(CC1Oc2ccccc2NC1=O)NCc1ccc(F)cc1 (stereo not given) | inactive |
| COc1ccc(NC(=O)CSc2nnc(-c3nnn(-c4ccc(F)cc4)c3C)o2)cc1 | inactive |
| CNC(=O)C(NC(=O)c1ccccc1)=C(C)C | inactive |
| Cc1nn(-c2ccccc2)c(Cl)c1/C=N/NC(=O)c1nn(C)cc1[N+](=O)[O-] | 18.4 µM (active) |
| CCN1/C(=C\c2ccc3ccccc3[n+]2CC)Sc2cc(C)ccc21 | 4.61 µM (active) |
| CC(C)(C)n1nc(Cc2cccc3ccccc23)c(C#N)c1N | inactive |
| COc1cc2[nH]c(=O)n(Cc3ccc(C(=O)NCc4ccc(C)cc4)cc3)c(=O)c2cc1OC | inactive |

Reference: PubChem BioAssay AID1347075 (National Center for Advancing Translational Sciences (NCATS), 2019)
